Whole data set: some 33,000 sequences, median “E-score (-0.5 to 0.5)” near -8e-05, cut for the highest 2% near 0.23. This excerpt belongs to a sample that is enriched for the highest values.
target: T1, Nrg2 (UniProt P38082); assay: PBM E-score (8-mer binding enrichment) (E-score (-0.5 to 0.5)); higher = stronger / more preferred TF binding; conditions: protein concentration: 100 nM; construct: GST-full length
T1 sequence: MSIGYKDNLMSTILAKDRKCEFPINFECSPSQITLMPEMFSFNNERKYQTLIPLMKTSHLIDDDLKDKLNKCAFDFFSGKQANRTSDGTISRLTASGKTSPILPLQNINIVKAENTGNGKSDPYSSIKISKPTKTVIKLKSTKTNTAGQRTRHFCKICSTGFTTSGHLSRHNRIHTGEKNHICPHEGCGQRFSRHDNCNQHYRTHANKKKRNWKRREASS
Method: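 Universal 'all 10-mer' protein binding microarrays (Agilent AMADID 015681) probed with GST-tagged S. cerevisiae TFs (full-length or DBD) made by in vitro transcription/translation (PURExpress), about 100-200 nM. Bound TF was detected with fluorescent anti-GST. Each ungapped 8-mer (which stands for itself and its reverse complement) is scored by the PBM enrichment score (E-score), a modified Wilcoxon-Mann-Whitney statistic from -0.5 to +0.5, computed with the Universal PBM Analysis Suite. Scale: above 0.35 generally sequence-specific binding.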

| Sequence | PBM E-score |
| --- | --- |
| GCGTGAGC | 0.142 |
| ACTCATTA | 0.268 |
| GAGACAAA | -0.091 |
| GCACTAAA | 0.0452 |
| AGCTTTAC | -0.26 |
| ATTAGTCG | 0.143 |
| ATACAGGA | -0.00019 |
| ATCAAAAT | -0.0176 |
| CGCGCGCG | 0.302 |
| GATATGGA | 0.259 |
| AAGGCCCA | -0.13 |
| ACGAAGCC | -0.0825 |
| TCCGGCCA | 0.00685 |
| CCTCCAAA | -0.0762 |
| GTACTAAA | 0.121 |
| TATAGACA | 0.0604 |
| AACGCAGA | -0.0108 |
| GACTTCGA | -0.106 |
| ACTCGAGG | 0.162 |
| CATACTAC | 0.151 |
| ACTAACGA | 0.00448 |
| CGGCGAAC | -0.0868 |
| ACAGGGGC | 0.0717 |
| ACGGACAA | 0.233 |
| GCGACAGA | 0.238 |

| Sequence | PBM E-score |
| --- | --- |
| GCTACGCA | -0.108 |
| ATACAACA | 0.246 |
| ATAAATTA | 0.316 |
| AATACAAA | 0.269 |
| GCAATACA | 0.298 |
| ACGACCAT | -0.0998 |
| AGAATCAT | 0.0757 |
| CAAATGCA | -0.0764 |
| GTAACTAC | 0.0907 |
| CTTAACAC | 0.0347 |
| ACCCGTGG | -0.111 |
| AAGCAGTA | -0.0813 |
| AACGACTC | -0.253 |
| ATTCCACG | 0.0249 |
| AATAAGAA | 0.233 |
| CTCCCTTA | -0.202 |
| CTAAACCC | -0.0134 |
| AACTAAGT | 0.168 |
| AATTCAAC | 0.256 |
| AAGGAAAG | -0.137 |
| ACCTTAGG | -0.191 |
| AGGACTAA | -0.0768 |
| TCCGTGCA | 0.134 |
| GCAGGGAA | 0.238 |
| AGTCTTGA | -0.0377 |

| Sequence | PBM E-score |
| --- | --- |
| ACGAATAG | 0.0297 |
| AGAACAAA | 0.208 |
| ACAACAGA | -0.0576 |
| ATTCATAG | 0.155 |
| AACGAAAT | 0.251 |
| GAGTAATA | 0.232 |
| GCCGAAAA | 0.239 |
| CTATTAAA | 0.151 |
| GAAGCCTC | -0.146 |
| AAATCTTG | 0.0495 |
| ACCGATAC | -0.00076 |
| CCGCCCCC | -0.406 |
| GCCCTGTA | 0.208 |
| CTCCCTGA | 0.0641 |
| AAGATCTT | -0.0257 |
| ACGCCCCA | 0.179 |
| GCCGCGCA | -0.0674 |
| ATCAAACC | 0.123 |
| GACAAGAC | 0.154 |
| CATACCTA | -0.0293 |
| GGAATAAC | 0.132 |
| CAGGGTCC | 0.446 |
| AGCGCTTA | 0.131 |
| AAGGGACT | 0.123 |
| ACCCTTGC | 0.268 |

| Sequence | PBM E-score |
| --- | --- |
| AACAATAA | 0.26 |
| AGCCGCCC | -0.0653 |
| AGCGAACA | 0.0707 |
| ATATATGA | 0.0746 |
| GATTATAA | 0.207 |
| AAGACCGA | -0.018 |
| AGCTACAC | 0.0938 |
| ATAATACC | 0.171 |
| CTATTTCA | 0.164 |
| ATACAAAT | 0.173 |
| AATCGAAC | 0.169 |
| CACGCCTA | -0.227 |
| ATACAAAC | 0.258 |
| AATGAAGT | 0.23 |
| ACAGAGCT | -0.214 |
| AACGCGCT | 0.123 |
| CTTCTTGA | -0.0331 |
| AAGACCCT | 0.291 |
| ACACTCTC | 0.104 |
| ATGGGTAG | -0.13 |
| GGGCGCCC | 0.282 |
| AACAGGGA | 0.176 |
| GATTAATA | 0.29 |
| GAAGGGTC | 0.0665 |
| ACCCGCCG | 0.201 |

| Sequence | PBM E-score |
| --- | --- |
| CAGGTAGC | -0.212 |
| AAAGCTTG | 0.00751 |
| AATATATA | 0.0908 |
| ACTATATA | 0.23 |
| CTGGTGCC | -0.212 |
| CAGGGGTC | 0.302 |
| AGCTAGCA | -0.191 |
| CCTAACGA | -0.038 |
| ATGGCGCC | 0.0356 |
| ACAGACAC | -0.0421 |
| CTTCATAC | 0.112 |
| AATATATG | 0.225 |
| GAGAGAAC | -0.0345 |
| CAATTCCA | -0.0703 |
| CAGATTAC | -0.0348 |
| AAAATGGA | 0.308 |
| CGCTACTA | 0.234 |
| CCCATACG | -0.0789 |
| AAACTGCG | -0.0689 |
| CACCGCAA | 0.233 |
| CGCTTTTA | -0.0218 |
| ATCGTGCA | 0.0864 |
| GCAACTAA | 0.288 |
| ATATGGCC | -0.0218 |
| AGTGAGGC | -0.0681 |

| Sequence | PBM E-score |
| --- | --- |
| ATTAGTTC | 0.158 |
| CAAACCAA | 0.214 |
| CAAAGCAG | 0.0557 |
| AGTCGACT | 0.243 |
| AATATATT | 0.341 |
| GGCGGGAA | -0.11 |
| ATCTATGC | 0.117 |
| ACGCGCGC | 0.279 |
| GGCTTCCA | -0.186 |
| CGCACAAG | 0.0299 |
| AAGCGCAA | 0.147 |
| GTTTACTA | 0.155 |
| TACCGCGA | 0.0041 |
| GAGTAAGA | -0.0102 |
| CTCGGAGA | 0.0113 |
| CTCTCTCA | -0.0307 |
| AAAGGGTG | 0.00635 |
| CGTCACAG | 0.282 |
| ACAATACT | 0.241 |
| ATTATCGG | -0.142 |
| CAAACGCG | 0.0917 |
| ATGTCGAC | 0.254 |
| TCGAACGA | 0.0281 |
| TGACGTCA | 0.279 |
| AGGGACCG | 0.231 |

| Sequence | PBM E-score |
| --- | --- |
| CCCACAAA | 0.247 |
| AAATATAC | 0.0852 |
| TCGCACGA | -0.00406 |
| ACCACAAT | -0.0522 |
| ATCCCGCC | 0.0743 |
| CCCATGGA | -0.00741 |
| GATACATA | 0.246 |
| TGCCCACA | -0.0506 |
| AATATCGG | 0.137 |
| AATAGGAC | 0.0448 |
| AGACCCTA | 0.148 |
| GCATAATA | 0.201 |
| GCTGAAGA | -0.0685 |
| CCGCGCTC | 0.0292 |
| CCTTTAGA | -0.136 |
| CAACGCGC | 0.215 |
| CAAGAACC | 0.172 |
| GCATATCA | 0.256 |
| CATGCGCA | 0.164 |
| ACAAGCGC | 0.0708 |
| AATACAAC | 0.185 |
| AGATTACG | 0.121 |
| CCATAGGG | 0.00266 |
| GGAGACCC | 0.076 |
| GATATTAA | 0.147 |

| Sequence | PBM E-score |
| --- | --- |
| TTCGCGAA | 0.22 |
| CTGCACGA | 0.0401 |
| GGAACTCC | 0.0233 |
| CTAGGGTC | 0.188 |
| CACTTCAC | -0.0837 |
| CCCTGTAA | 0.294 |
| AACTACTC | 0.184 |
| AGATCTAC | 0.00881 |
| CCCTGACC | 0.3 |
| AAGGGCCG | -0.0822 |
| AAAGGTCC | 0.0985 |
| AATACTGC | 0.068 |
| GCTGGAAC | -0.144 |
| ACAAGAAC | 0.262 |
| CTATACTA | 0.111 |
| AGCCCCAT | -0.0124 |
| CTGGCGCA | -0.117 |
| GGAAGCAA | -0.0162 |
| GCCGGAAA | 0.104 |
| ATGAAGTG | 0.235 |
| ATGAAGTA | 0.0961 |
| CATGGCCC | -0.066 |
| AAGGGGAT | 0.205 |
| CTATCTCA | 0.0251 |
| ACAACCAT | 0.24 |

| Sequence | PBM E-score |
| --- | --- |
| AGTTTCAC | 0.0923 |
| CAAGGGAG | -0.0764 |
| TATCCCAA | -0.005 |
| TCCTGAAA | -0.0476 |
| AATCGAGT | 0.0016 |
| ATTACAGC | -0.18 |
| GCGCAGAC | 0.0533 |
| CATATTAG | 0.124 |
| AAATTGCA | 0.232 |
| AGCAAAGG | 0.0268 |
| GGATAGTA | 0.177 |
| GATAGCAA | 0.0872 |
| CTCTTTTA | -0.0622 |
| GGCGGGGA | 0.249 |
| AACGCGGA | 0.0806 |
| CCGGGCGA | -0.0266 |
| TAACTGCA | 0.157 |
| AGAAACAC | 0.0617 |
| AAAATATA | 0.00189 |
